Source: PubChem BioAssay AID1053122 (Broad Institute, 2014)
Potency and affinity values are given separately. Activity calls are given as the source filed them.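 How the source made its calls: active means CTGF level falls with dose and the fitted half-maximal dose is at most twice the top valid dose; inconclusive means flat fit with 30 to 70% drop, or a poor fit; inactive means the rest.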

Experiment: YAP1 pathway inhibition via CTGF transcript levels, dose response, cell-based, DLD1 colon cancer, RT-qPCR, cherry-pick (AID 1053122)

SMILES | outcome
CCC(=O)N1C[C@H](C)[C@@H](OC)CN(C)C(=O)c2cc(NC(=O)Nc3ccc(Cl)cc3)ccc2OC[C@@H]1C | inactive
CCC(=O)N1Cc2cc(C(=O)NCc3cccc(F)c3)nc(-c3cccc(C4=CCCC4)c3)c2[C@H]1CCO | inactive
Cc1ccc(S(=O)(=O)Nc2ccc3c(c2)C(=O)N([C@H](C)CO)C[C@@H](C)[C@H](CN(C)S(=O)(=O)c2cccs2)OCCCC[C@@H](C)O3)cc1 | inactive
C[C@@H]1CN([C@H](C)CO)S(=O)(=O)c2ccc(C#Cc3ccccc3F)cc2O[C@@H]1CN(C)C(=O)Cc1cccnc1 | inactive
CC(C)(C)[S@](=O)N1Cc2cc(C(=O)NCCc3ccncc3)nc(-c3cccc(-c4cccc(C#N)c4)c3)c2[C@@H]1CCO | inactive
C[C@@H]1CN([C@H](C)CO)C(=O)CCCn2nncc2CO[C@@H]1CN(C)Cc1cccc(C(F)(F)F)c1 | inactive
COCC(=O)N1CC(=O)N2[C@H](CO)[C@@H](c3ccc(C#CC4CC4)cc3)[C@H]2C1 | inactive
O=C(Nc1ccc(C(F)(F)F)cc1)Nc1ccc2c(c1)[C@H]1C[C@H](CC(=O)N3CCc4ccccc4C3)O[C@@H](CO)[C@H]1O2 | inactive
CN1C(=O)c2cc(NC(=O)Cc3cccs3)ccc2OC[C@@H]2O[C@@H](CC(=O)NCCc3ccncc3)CC[C@H]21 | inactive
C[C@H](CO)N1C[C@H](C)[C@H](CN(C)Cc2ccc(Oc3ccccc3)cc2)OCc2ccccc2-c2ccccc2C1=O | inactive
COc1ccc([C@H]2C/C=C\C[C@@H](c3ccc4c(c3)OCO4)NC(=O)[C@@H](c3ccccc3)CC(=O)N2)c(OC)c1 | inactive
Cc1ccc(S(=O)(=O)N2CC[C@@H]3[C@H]2c2cc(-c4cccc(C(=O)N(C)C)c4)ccc2N[C@@H]3CO)cc1 | inactive
C[C@H](CO)N1C[C@H](C)[C@@H](CN(C)S(=O)(=O)c2ccc([N+](=O)[O-])cc2)OCc2ccccc2-c2c(n(C)c3ccccc23)C1=O | inactive
COc1ccc2c3c([nH]c2c1)[C@H](CO)NCC31CCN(C(=O)Cc2cccnc2)CC1 | inactive
O=C(CC1CC1)N1CC(=O)N2[C@H](CO)[C@@H](c3ccc(C#Cc4cccc(F)c4)cc3)[C@H]2C1 | inactive
C[C@@H]1CN([C@H](C)CO)C(=O)c2cccc(NC(=O)c3nc4ccccc4s3)c2O[C@H]1CN(C)C(=O)Nc1ccc2c(c1)OCO2 | inactive
C[C@H]1CN([C@@H](C)CO)S(=O)(=O)c2ccc(-c3cncnc3)cc2O[C@@H]1CN(C)C(=O)NC1CCCC1 | inactive
C[C@@H]1CN([C@@H](C)CO)C(=O)c2ccccc2-c2ccccc2CO[C@H]1CN(C)C(=O)Nc1ccc(-c2ccccc2)cc1 | inactive
COc1ccccc1S(=O)(=O)N1CC[C@@H]2[C@H]1c1cc(-c3cccc(C#N)c3)ccc1N(C)[C@H]2CO | inactive
COc1ccc(S(=O)(=O)Nc2ccc3c(c2)C(=O)N([C@@H](C)CO)C[C@H](C)[C@@H](CN(C)S(=O)(=O)c2ccc(Cl)cc2)OCCCC[C@@H](C)O3)cc1 | inactive
C[C@@H]1CC=CC[C@@H](c2cccc(Cl)c2)NC(=O)[C@@H](Cc2ccccc2)N(C)C(=O)c2ccccc2O1 (mixture of isomers) | inactive
CC(=O)N1CCCCN2[C@@H](CO)[C@H](c3ccc(-c4ccccc4)cc3)[C@@H]2C1 | inactive
CCS(=O)(=O)Nc1ccc2c(c1)C(=O)N(C)[C@H]1CC[C@H](CC(=O)N3CCN(C)CC3)O[C@H]1CO2 | inactive
O=C(CC1CC1)N1CC(=O)N2[C@@H](CO)[C@H](c3ccc(/C=C/c4ccccc4)cc3)[C@@H]2C1 | inactive
CC(C)(C)[S@@](=O)N1Cc2cc(C(=O)NCCc3ccncc3)nc(-c3cccc(-c4cccc(C#N)c4)c3)c2[C@H]1CCO | inactive
CNC[C@H]1Oc2c(NC(=O)Nc3cccc4ccccc34)cccc2C(=O)N([C@H](C)CO)C[C@@H]1C | inactive
CO[C@@H]1CN(C)C(=O)c2cc(NS(=O)(=O)c3ccccc3C)ccc2OC[C@@H](C)N(S(=O)(=O)c2ccccc2)C[C@H]1C | inactive
C[C@@H]1CN([C@H](C)CO)C(=O)CCCn2nncc2CO[C@@H]1CN(C)C(=O)c1cc(-c2ccccc2)on1 | inactive
CO[C@H]1CN(C)C(=O)c2cc(NC(=O)Nc3ccccc3F)ccc2OC[C@H](C)N(CCC(F)(F)F)C[C@@H]1C | inactive
